Only a selection was taken, and hits are over-represented in it overall.
HIV RNase H inh-1: HIV-1 RT RNase H inhibitors, primary screen, biochemical, fluorescence | Gag-Pol polyprotein (Human immunodeficiency virus type 1 group M subtype B (isolate … | RT-RNase H RNA/DNA duplex cleavage | inhibition, % at 10 µM | 65,000 tested, 1.9% active; in the data active means inhibition above about 50%
HIV RNase H inh-2: HIV-1 RT RNase H inhibitors, retest, confirmation, biochemical; shares compounds with HIV RNase H inh-1; Recombinant RT RNase H, fluorescent RNA/DNA duplex cleavage; inhibition, % at 10 µM; 1,000 tested, 39% active; AID 651, 2007; in the data active means inhibition above about 48%; inconclusive means no clear call, values can overlap the other calls
A number is an active result; 0 = inactive; ? = inconclusive.

SMILES	HIV RNase H inh-1	others
CCCNC(=O)c1cc(-c2ccco2)on1	0
COCCNC(=O)c1c(N)n(/N=C/c2cccs2)c2nc3ccccc3nc12	0
COc1ccccc1OCc1nnc(SCC(=O)c2cc(Cl)ccc2OC)o1	0
Cc1cc(S(=O)(=O)N(Cc2ccc3c(c2)OCO3)CC2CCCO2)ccc1-n1cnnn1 (stereo not drawn)	0
COC(=O)C1=C(C)N(c2cc(Cl)cc(Cl)c2)C(=O)C1	0
COc1ccccc1NC(=O)Cn1cnc2c(cnn2-c2ccccc2)c1=O	0
C=CCn1c(-c2c[nH]c3ccccc23)n[nH]c1=S	57	HIV RNase H inh-2=0
C=CCn1c(=O)[nH]c2cc(C(=O)N3CCN(c4ccc(C(C)=O)cc4)CC3)ccc2c1=O	0
COCCN1C(=O)c2oc3ccccc3c(=O)c2C1c1ccc(O)c(OC)c1 (stereo not drawn)	0
Cc1nnc(NC(=O)c2cccc(F)c2)s1	0
N#CC1=C(N)SC(N)=C(C#N)C1c1ccoc1	86.2	HIV RNase H inh-2=0
COc1cc(C(=O)Nc2cc(-c3nc4cc(C)ccc4o3)ccc2C)cc(OC)c1OC	0
CCCCCc1ccc(CC(=O)O)cc1	0
Cc1ccc(CN(CC(=O)NCCc2ccccc2)C(=O)CCCC(=O)Nc2cc(C)on2)cc1	0
CCOC(=O)c1cc(NC(=O)N2CCCCC2)c(C)nc1C	0
O=C(c1nc(-c2ccccc2)n(-c2ccccc2)n1)N1CCCCCC1	0
CC(=O)Cc1nsc(NC(=O)c2ccc(-c3cccc(C(F)(F)F)c3)o2)n1	0
CCOC(=O)c1sc(C)c2c(=O)n(CCCN3CCOCC3)cnc12	0
COCCOc1ccc(C(F)(F)F)cc1NC(=O)COC(=O)c1c(C)noc1C	0
Cn1c2c(c(=O)n(C)c1=O)C(c1cccc(Br)c1)C1C(=O)c3ccccc3C1=N2 (stereo not drawn)	0
O=c1c2ccccc2sn1-c1cc(S(=O)(=O)N2CCOCC2)ccc1N1CCOCC1	95	HIV RNase H inh-2=61
CSc1ccc(NC(=O)NCCCN2CCN(c3ccccc3F)CC2)cc1	52.8	HIV RNase H inh-2=0
Cc1ccc(N2CCN(C(=O)C3CCN(S(=O)(=O)c4cccc5nsnc45)CC3)CC2C)cc1 (stereo not drawn)	0
CCc1ccccc1NC(=O)CN1C(=O)C2CCCN2c2ncc(Cl)cc21 (stereo not drawn)	0
Cc1ccc(C2c3sc(=O)[nH]c3SC3C(=O)NC(=O)C32)cc1 (stereo not drawn)	0
SMILES	HIV RNase H inh-1	others
COc1ccccc1CCNC(=O)c1ccoc1C	0
O=C(Nc1ccccc1)c1ccc2nc(-c3ccco3)c(-c3ccco3)nc2c1	99.8	HIV RNase H inh-2=0
CC(C)(C)C1=Nn2c(nnc2-c2ccccn2)SC1	64	HIV RNase H inh-2=70
COc1ccc(OC)c(NC(=O)Cn2cc(C#N)c3cc(Br)ccc32)c1	0
C=CCn1c(SCc2c(F)cccc2Cl)nnc1-c1ccco1	0
Nn1cnn(Cc2ccccc2)c1=S	73	HIV RNase H inh-2=?
COC(=O)c1c(NC(=O)Cc2cccs2)sc(C)c1C	0
CC(C)C(OC(=O)c1cccs1)C(=O)NCc1cccs1 (stereo not drawn)	0
O=C1CC(c2cccc(Cl)c2)CC(O)=C1C=NCCCO (stereo not drawn)	0
CCNc1nc(NC(C)(C)C)nc(N(C#N)CC)n1	0
CCOC(=O)Cn1c(=O)oc2cc(S(=O)(=O)Nc3cc(OCC)ccc3OCC)ccc21	0
CCOC(=O)c1c(NC(=O)c2ccco2)sc2c1CCCC2	0
COCCSc1ccccc1C(=O)N1CCN(Cc2ccc3c(c2)OCO3)CC1	0
COC(=O)c1sc2nc(N3CCCCC3)c3c(c2c1N)CC(C)(C)N(C)C3	0
N#Cc1ccccc1NC(=O)c1ccc(-c2ccccc2Cl)o1	0
COc1cc(NC(=O)c2ncn[nH]2)cc(OC)c1OC	0
CN1CCc2c(sc3c2C(=O)NC(c2ccccn2)N3)C1 (stereo not drawn)	0
Cc1ccccc1OCc1nc(-c2ccc(NC(=O)c3ccc4c(c3)OCO4)cc2)no1	75	HIV RNase H inh-2=87
Cc1cc(C(F)(F)F)nc(SCC(=O)Nc2ccccc2)n1	0
Cc1ccc(C)c(S(=O)(=O)Nc2ccc(O)cc2)c1	0
NC/C(=N\O)c1ccc(Cl)cc1Cl	0
Cc1cccc(-n2ncc3c(Nc4ccc(F)cc4)ncnc32)c1	0
CC(C)Cn1c(N)c(C(=O)NCCN2CCOCC2)c2nc3ccccc3nc21	0
Cc1cc(C)cc(N(CC(=O)N2CCc3ccccc32)S(=O)(=O)c2c(C)noc2C)c1	0
Cc1nnc(SCc2cc(=O)[nH]c(N3CCCCC3)n2)s1	0
SMILES	HIV RNase H inh-1	others
CCn1c(C)cc(=S)c2ccccc21	0
O=C(CC1Sc2ncnn2C1=O)Nc1ccc(Br)cc1 (stereo not drawn)	0
CCC(C)(C)NC(=O)C(c1ccco1)N(C(=O)c1csnn1)c1cccc(F)c1 (stereo not drawn)	0
COc1ccc(-n2c(=O)cc(N3CC(C)OC(C)C3)[nH]c2=O)cc1 (stereo not drawn)	0
COC(=O)C(Cc1ccccc1)NC(=O)CSc1nc(N)cc(=O)[nH]1 (stereo not drawn)	0
N#CCCN1CCN(C(=S)c2ccc(-c3ccc(Cl)cc3)o2)CC1	56	HIV RNase H inh-2=0
N=C1C(c2nc3ccccc3c(=O)[nH]2)=C(O)CN1CCO	0
CCOC(=O)c1sc(=S)n(Cc2ccccc2)c1N	0
CC(=O)N(Cc1cc(=O)[nH]c2ccccc12)c1cccc(C)c1	82	HIV RNase H inh-2=67
COc1cc(C2C(C#N)=C(N)Oc3cc(O)ccc32)cc2c1OCO2 (stereo not drawn)	0
O=c1oc(-c2ccco2)nc2ccccc12	0
N[C@@H](C(=O)N[C@@H]1C(=O)N2C(C(=O)O)=C(Cl)CS[C@H]12)c1ccccc1	59	HIV RNase H inh-2=0
CC1CCN(S(=O)(=O)c2ccc(S(=O)(=O)NCC3COCCO3)cc2)CC1 (stereo not drawn)	0
CCn1c(SCC(=O)Nc2ccc(OCc3ccccc3)cc2)nnc1-c1ccco1	0
Oc1c(Cl)cc(Cl)c2c1NCCC2	80	HIV RNase H inh-2=0
CCc1cc(=O)oc2cc(OC(C)C(=O)O)c(Cl)cc12 (stereo not drawn)	0
CCn1c(Cc2ccccc2)nnc1SCC(=O)Nc1ccc(S(N)(=O)=O)cc1	0
Cn1c(=O)[nH]c(=O)c2c1nc(N1CCN(c3cccc(Cl)c3)CC1)n2CCCc1ccccc1	56	HIV RNase H inh-2=0
Cn1c(=O)c2cc(S(=O)(=O)NC(C(=O)N3CCCCCC3)c3ccccc3)ccc2n(C)c1=O (stereo not drawn)	0
Cc1ccccc1NS(=O)(=O)c1cc(S(C)(=O)=O)ccc1Cl	0
Cc1ccc(C)c(N2CCN(C(=O)c3ccc(Cn4c(=O)[nH]c5ccccc5c4=O)cc3)CC2)c1	0
O=C(NC1CCCCC1)Nn1c(-c2ccccc2)nc2ccccc2c1=O	0
CC(c1ccccc1)C1C(C#N)=C(N)SC(N)=C1C#N (stereo not drawn)	0
COC(=O)C1CCCN1C(=O)C1CCCN1C(=O)CNC(=O)OCc1ccccc1 (stereo not drawn)	0
COC(=O)c1ccc(CSc2nc3c(cnn3-c3ccc(F)cc3)c(=O)[nH]2)o1	0
CCOc1ccccc1NC(=O)c1nc[nH]c1C(=O)Nc1ccccc1OCC	84.3	HIV RNase H inh-2=?
N#CC1=C(N)n2c(s/c(=C\c3ccco3)c2=O)=C(C#N)C1c1ccco1 (stereo not drawn)	0
COc1cc(-c2nn3c(C4CCCCC4)nnc3s2)cc(OC)c1OC	74.8	HIV RNase H inh-2=0
CN(C(=O)CSc1nc2ccccc2n1CCc1ccccc1)C1CCS(=O)(=O)C1 (stereo not drawn)	85.9	HIV RNase H inh-2=0

Screening results as filed in PubChem.
